Among all 16,000 compounds or so, about 2,600 (16%) were called active. Inconclusive results (about 20%) are left out. Calls come from the whole dose curve; as a rule, active = well fitted curve in the direction sought with a large enough effect; inconclusive = small, poorly fitted or top-dose-only effect, or effect the other way; inactive = no such curve, though single readings can be large or run the other way. Only a sample is shown.
What follows are compounds tested against Cytochrome P450 2D6 (Homo sapiens) (UniProt P10635) (assay: Cytochrome panel assay with activity outcomes). Settings: recombinant CYP, pro-luciferin dealkylation, luminescence, p450-cyp2d6; series mostly up to 57.1 µM; activity, negative = inhibition: at the top concentration.
Cytochrome P450 2D6 (Homo sapiens), sequence (P10635 whole entry, looked up): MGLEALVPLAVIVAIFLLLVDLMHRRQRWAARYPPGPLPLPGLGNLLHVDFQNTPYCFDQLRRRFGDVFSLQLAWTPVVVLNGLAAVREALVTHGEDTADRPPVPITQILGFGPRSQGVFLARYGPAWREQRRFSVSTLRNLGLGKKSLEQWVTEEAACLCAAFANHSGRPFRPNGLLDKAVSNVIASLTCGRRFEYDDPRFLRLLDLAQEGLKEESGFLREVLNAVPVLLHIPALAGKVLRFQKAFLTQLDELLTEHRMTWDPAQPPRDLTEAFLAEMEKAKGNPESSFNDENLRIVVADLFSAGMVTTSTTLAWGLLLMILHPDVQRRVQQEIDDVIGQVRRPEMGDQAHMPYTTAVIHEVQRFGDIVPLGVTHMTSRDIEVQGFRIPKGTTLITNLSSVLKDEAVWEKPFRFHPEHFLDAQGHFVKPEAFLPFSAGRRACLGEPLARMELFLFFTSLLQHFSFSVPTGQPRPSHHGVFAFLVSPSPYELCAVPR
% is set by controls: 0 for no effect and ±100 for the full control effect.

activity, negative = inhibition, inactive:
COc1ccc2c(c1)C(=O)N(CCc1ccc(S(=O)(=O)NC(=O)NC3CCCCC3)cc1)C(=O)C2(C)C 2.46% [at 25.6 µM]
COC(=O)[C@H](N)Cc1ccc(Cl)cc1 -5.04%
O=C(Cn1cnc2ccccc2c1=O)Nc1nnc(SCc2ccccc2)s1 -15.3%
Cc1cc(=O)[nH]c(-n2[nH]c3c(c2=O)CCCC3)n1 -15.2%
CO[C@@H]1COC(=O)C/C=C\[C@@H](C)[C@@H]2C=C[C@H](O)[C@@H](COC(=O)CCC[C@H]1C)O2 4.34% [at 11.4 µM]
O=c1ncn(-c2ccccc2F)c2ncccc12 23.3%
CCc1ccccc1NC(=O)c1nnn(CC(=O)Nc2ccccc2C)c1N -18.4%
CCCn1nnc(NC(=O)Cc2ccccc2)n1 -9.5%
O=C(O)[C@@H]1[C@@H]2C[C@@H]3[C@@H](OC(=O)[C@@H]31)[C@H]2Br 0.593% [at 11.4 µM]
COc1c(O[C@H]2O[C@@H](CO)[C@@H](O)[C@@H](O)[C@@H]2O)cc2c(c1OC)-c1ccc(SC)c(=O)cc1[C@H](NC(C)=O)CC2 -2.73% [at 25.6 µM]
N#CCCn1c(=O)c(CCc2ccccc2)nc2cnc(Oc3cccc(Cl)c3)nc21 1.73%
Cc1noc(C)c1-c1cncnc1Nc1ccccc1 -7.49%
O=C(c1cc(-c2ccncc2)nc2ccccc12)N1CCN(c2ccc(N3CCOCC3)nn2)CC1 -13.7%
CCOc1ccc(OCCOc2ncnc3ccccc23)cc1 -9.19%
COC(=O)c1cc(NC(=O)N2c3ccccc3Sc3ccccc32)cc(C(=O)OC)c1 5.22%
CN(C)CCCNc1ncnc2nc[nH]c12 1.66% [at 11.4 µM]
Nc1ncnc2c1ncn2C1CCCC1 8.79%
CCCc1ccc(C2C3=C(CC(C)(C)CC3=O)NC3=C2C(=O)c2ccccc23)cc1 (stereo unspecified) 3.78%
COc1ccc(NC(=O)c2ccc(-n3cccn3)nc2)c(OC)c1 0.442%
O=c1c(-c2cccc(Cl)c2)nc2cncnc2n1-c1ccccc1 -20.1%
CN(C)c1ncc2nc(-c3cc(F)cc(F)c3)c(=O)n(Cc3ccc(F)cc3)c2n1 10%
O=C1NC(=O)C(c2ccccc2[N+](=O)[O-])=C1Nc1ccc(O)c(Cl)c1 2.19%
O=C1CN2CCN(CC2)CC(=O)Nc2ccc(cc2)S(=O)(=O)c2ccc(cc2)NC(=O)CN2CCN(CC2)CC(=O)Nc2ccc(cc2)S(=O)(=O)c2ccc(cc2)N1 0.0037% [at 11.4 µM]
COc1ccc(C(C)(C)C)cc1NC(=O)c1cncc(Br)c1 9.49%
O=C(CN1CCCC1)N/N=C/c1ccc(-c2cccc(Cl)c2)o1 -20.7%
C=CCNC(=S)Nc1ccc2nc(C)c(C)nc2c1 -21.9%
COc1ccc(C=Nc2c(O)ccc3ccccc23)cc1OC -7.34% [at 11.4 µM]
Cn1c(=S)c2[nH]c(SCc3cccnc3)nc2n(C)c1=O 14% [at 11.4 µM]
O=C(OC1CCN(c2ncc(C(F)(F)F)cc2Cl)CC1)c1ccccc1 -21.2%
CO[C@H]1COC(=O)CCC[C@@H](C)[C@H](OC)COC(=O)[C@H]2CCCN2C(=O)C/C=C\[C@@H]1C 6.78% [at 11.4 µM]
COc1cccc(OC)c1/C(O)=C(\C#N)c1nc2ccccc2[nH]1 -4.28%
CCOC(=O)c1c(O)[nH]c(=O)c(CC)c1C -17.9% [at 11.4 µM]
O=C(CSc1nc(-c2ccccc2)cs1)N1CCc2ccccc21 -2.29%
Cc1cc(NC(=O)c2ccccc2Cl)c(C(C)C)cc1O 0.495%
COc1cc(C2C(C#N)=C(N)N(c3sc4c(c3C#N)CCCC4)C3=C2C(=O)CC(C)(C)C3)cc(OC)c1OC (stereo unspecified) 9.61%
N#CC(c1ccc(Cl)cc1)(c1ncc(C(F)(F)F)cc1Cl)N1CCOCC1 (stereo unspecified) 5.48%
CCNS(=O)(=O)c1ccc(NS(C)(=O)=O)cc1 -5.1%
Cc1nc2c(ccc3nc(NC(=O)c4ccc(S(=O)(=O)N(C)C)cc4)sc32)s1 -2.32%
Cc1noc(NS(=O)(=O)c2ccc(NC(=O)CC34CC5CC(CC(Br)(C5)C3)C4)cc2)c1C 13%
Cc1ccc(CNC(=O)C2CCCN2C(=O)NCc2ccccc2)cc1 (stereo unspecified) -6.14%

AC50, active:
CCOc1ccc2nc(C)cc(Nc3ccc4c(c3)OCCO4)c2c1 1.58 µM
C[C@H](NC[C@H](O)CP(=O)(O)Cc1ccccc1)c1ccc(Cl)c(Cl)c1 0.0501 µM
O=C(c1ccco1)N1CCC2(CC1)CN(C(c1ccccc1)c1ccccc1)C2 1.26 µM
CC(C)N=c1cc2n(-c3ccc(Cl)cc3)c3ccccc3nc-2cc1Nc1ccc(Cl)cc1 2.51 µM
CCOC(=O)CNc1c(-c2ccccc2)nc2ccc(Cl)cn12 7.94 µM
O=C(Nc1ccccc1)N1CC[C@@]2(CCCN(C(=O)c3cc(C(F)(F)F)cc(C(F)(F)F)c3)C2)C1 15.8 µM
Cc1cc(C(=O)CSc2nnc(N)s2)c(C)n1CCc1ccc(F)cc1 7.08 µM
CCN1CCCC1CNC(=O)CSCc1nc(-c2ccccc2C)oc1C (stereo unspecified) 8.91 µM
COC(=O)N1CCC2(CCCN(Cc3ccccc3)C2)CC1 10 µM
COc1cccc(-c2nccc(NCc3cccc(C)c3)n2)c1 10 µM
Cc1cc(OCCn2cc(/C(N)=N/O)c3ccccc32)ccc1Cl 3.98 µM

Source: PubChem BioAssay AID1851 (National Center for Advancing Translational Sciences (NCATS), 2009)
